Only some compounds are listed: those with a hit (about 9.6% of all), similar ones and a draw of the others.
Lmaj promast = Leishmania major promastigote growth inhibition, primary screen; Leishmania major promastigotes, resazurin fluorescence viability; actives 9% (n = 200,000); inhibition, % at 10 µM; in the data active means inhibition above about 50%;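 further: promastigotes grown with compound for 44 hours at 28 °C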
Ins promoter up = insulin promoter activators in MIN6 cells, imaging, high-content screening, mouse beta cells | MIN6 insulin promoter-GFP reporter; active compounds read high | z-score at 5 µM | actives 0.3% (n = 190,000);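 active means z-score above 3 at 5 µM with at least 500 cells counted in the well; inconclusive means wells under 500 cells, flagged as cytotoxic or low count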
Autophagy mod = autophagy modulators in MEF cells, primary screen, imaging, high-content, MEF GFP-LC3 | actives 0.98% (n = 190,000) | calls only at 10 µM (by protocol) | MEF GFP-LC3 puncta imaging; test concentration mostly 10 µM | AID 463193, 2010;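 active means percentage of spot-positive cells more than 3 SD above its plate mean, without a fluorescence outlier flag or 80% toxicity; inconclusive means no clear call, values can overlap the other calls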;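 further: spot-positive cell cutoff set from DMSO-treated cells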
INS promoter inh = inhibitors of insulin promoter-driven GFP, primary screen, imaging, TRM-6 cells (human fetal islet line), eGFP reporter, cell count; inhibition, % at 2 µM; AID 1273, 2008; actives 0.9% (n = 130,000); reporter expression induced with tamoxifen;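 active means inhibition above the mean plus 3 SD, with well images judged a real hit on visual review, cut at about 60% in these data, passing the limit was not always enough; inconclusive means inhibition over the cutoff but images rejected on review; inactive means inhibition not above the cutoff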
PTEN del growth = growth suppression of PTEN-null HCT116, primary screen, cell-based, CellTiter-Glo; HCT116 PTEN-null viability, 60 h; active compounds read low; actives 1.2% (n = 140,000); viability, % at 10 µM;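 active means viability at or below a set limit, 4 SD under the median of all tested compounds, cut at about 3.7% in these data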;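 further: PTEN knockout HCT116 line with beta catenin targeted HCT116 as companion control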
HCT116 bCat-KO = primary screen for growth suppressors in beta-catenin knockout HCT116 cells (colon tumor, human) | HCT116 beta-catenin knockout viability, CellTiter-Glo, 60 h; active compounds read low | viability, % at 10 µM | actives 1.5% (n = 140,000) | AID 818, 2007;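 active means viability at or under a set limit, the compound median less 4 SD, cut at about 6% in these data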;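 further: 0% = Hyamine 1622 control at 20 µM and 100% = untreated cell control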
The depositor's hits bear a star; i = inactive; ? = inconclusive; nt = no result shown; + = active, no number.

SMILES	Lmaj promast	Ins promoter up	Autophagy mod	INS promoter inh	PTEN del growth	HCT116 bCat-KO
CC(=O)c1ccc(N(C(=O)CNC(=O)c2ccco2)C(C(=O)NCC2CCCO2)c2ccccc2)cc1 (centres undefined)	-5.0	0.39	i	7.1	nt	nt
Cc1ccc(C(=O)N/C(=C/c2cccs2)C(=O)NCc2ccco2)cc1	-0.5	-0.23	i	18.5	107.7	104.0
c1ccc2c(N3CCCCC3)nnc(N3CCCCC3)c2c1	28.6	0.64	i	23.3	97.0	87.4
COc1ccccc1OCC(=O)Nc1ccc(O)cc1C(=O)O	-9.3	0.22	i	18.6	90.7	105.3
O=C(OCc1nc2ccccc2s1)c1cc2ccccc2oc1=O	-4.1	0.15	i	12.5	96.8	93.9
N#C/C(=C\c1ccc(-c2cccc([N+](=O)[O-])c2)o1)c1nnc(N2CCOCC2)n1-c1ccccc1	63.1*	nt	i	-30.0	nt	nt
N#CCc1ccc(NC(=O)/C=C/c2ccc([N+](=O)[O-])o2)cc1	100.6*	-0.07	i	-440.0	nt	nt
Cc1cccc(NC(=O)c2ccc(NCCc3ccccc3)c([N+](=O)[O-])c2)c1	-3.4	-0.12	+	-6.7	79.6	83.7
CCc1nnc(N/N=C/c2ccccc2Cl)n1N	-3.4	-0.07	i	-16.7	102.8	106.2
COC(=O)c1ccc(NC(=O)C(=O)N2CCN(C(=S)NCCc3ccccc3)CC2)cc1	72.2*	0.77	i	13.9	81.0	74.4
Cc1cccc(C)c1NC(=S)Nc1ccc(Cl)c(Cl)c1	54.6*	nt	i	nt	nt	nt
Cc1ccc(CS(=O)(=O)CCC(=O)NCc2ccc3c(c2)OCO3)cc1	-5.2	-0.2	i	-37.5	82.8	84.0
Cc1ccc(CN2CCN(CC(=O)N/N=C/c3c[nH]c4ccccc34)CC2)cc1	-0.6	-0.47	i	14.7	84.0	90.7
C=CCn1cc(/C=N/Nc2nc3ccccc3[nH]2)c2ccccc21	100.5*	-1.02	i	10.0	27.9	51.3
O=C(COC(=O)c1cccc(S(=O)(=O)NCc2ccccc2)c1)c1ccc2c(c1)OCCO2	-2.3	0.39	i	nt	85.1	89.1
Cc1cccc(CCNC(=O)C2CCN(S(=O)(=O)c3c(C)noc3C)CC2)c1	100.0*	-0.66	i	23.3	92.3	93.2
Cc1ccc(Nc2nc(-c3c(C)nc4ccccn34)cs2)cc1	92.7*	?	i	nt	13.2	15.4
CCOc1ccc(-n2c(SCC(=O)NCc3ccco3)nc3c([nH]c4ccccc43)c2=O)cc1	45.9	nt	i	-30.2	nt	nt
COc1ccc(C(=O)N/N=C/c2c(CO)cnc(C)c2O)cc1	17.3	-0.16	i	nt	nt	nt
Cc1ccc2nc(-c3ccccc3)c(CN3CCN(c4ccccc4F)CC3)n2c1	79.8*	-0.5	i	11.1	nt	nt
CCOC(=O)c1sc(NC(=O)CCN2C(=O)c3cccc([N+](=O)[O-])c3C2=O)c(C(=O)OCC)c1C	-6.7	-0.04	i	18.5	94.8	97.2
COc1ccc(-c2nc3scc(-c4ccc(OC)c(OC)c4)c3c(=O)o2)cc1	22.3	-1.19	+	nt	14.5	39.2
O=C(N/N=C/c1cc(Br)ccc1O)c1ccccc1Cl	98.2*	-0.17	i	-21.4	7.3	10.6
CCC(=O)N1CCc2cc(S(=O)(=O)N3CCc4ccccc4C3)ccc21	3.5	-0.61	i	61.3	103.2	99.6
O=C(NCc1ccccn1)Nc1ccc(Cl)c(Cl)c1	-0.4	nt	i	71.4	84.2	91.8
SMILES	Lmaj promast	Ins promoter up	Autophagy mod	INS promoter inh	PTEN del growth	HCT116 bCat-KO
Cc1cc(NS(=O)(=O)c2ccc(NC(=O)c3oc4ccccc4c3C)cc2)no1	0.2	1.41	i	78.6*	95.5	91.9
COc1ccc(-c2nc(NC(=O)C3CCN(c4nc5ccccc5o4)CC3)sc2C)cc1	78.9*	-2.49	i	nt	33.5	47.1
N#Cc1ccc(-c2cccnc2)nc1SCC(=O)c1ccccc1	nt	2.09	nt	nt	nt	nt
FC(F)(F)c1nnc2ccc(NCc3ccccc3)nn12	0.5	-0.16	i	-66.7	nt	nt
CCOC(=O)N1CCN(C(=O)c2ccc3nc(C)sc3c2)CC1	-4.6	-0.41	i	71.4*	96.9	99.6
O=C(Nc1ccc(F)cc1)c1sccc1SCc1cccc(C(F)(F)F)c1	18.4	0.25	i	-27.3	67.0	62.3
O=C(Cn1c2ccccc2c(=O)c2ccccc21)N/N=C/c1cc([N+](=O)[O-])ccc1N1CCCCCC1	31.9	-0.35	+	nt	10.5	10.9
Cc1nc(NCc2ccc3c(c2)OCO3)c2nnn(Cc3ccccc3)c2n1	-9.7	-0.59	+	25.0	13.8	20.1
COc1cc(SC)ccc1C(=O)Nc1ncc(Cl)cc1Cl	-7.5	-0.62	+	-41.7	nt	nt
CN1CCN(NC(=O)Nc2cccc(Cl)c2Cl)CC1	-2.6	-0.89	+	41.2	nt	nt
Cc1cccc2sc(N(CCCN(C)C)C(=O)CN3C(=O)c4ccccc4C3=O)nc12	4.8	0.71	i	11.1	nt	nt
Clc1nc2ccccc2cc1/C=N/Nc1nc2ccccc2[nH]1	21.5	-1.23	i	10.0	51.8	58.0
CCn1c(NC(C)=O)nc2ccccc21	-5.3	-0.61	i	-325.0	95.2	99.0
Oc1ccc(Cl)cc1-c1cc(-c2cccc(Br)c2)n[nH]1	99.2*	1.32	i	-17.4	15.0	7.9
COc1ccc(C2=NOC(C(=O)Nc3ccc(C(C)=O)cc3)C2)cc1OC (centres undefined)	-2.9	nt	i	nt	81.9	92.8
Cc1cccc(C(=O)NCCC(=O)Nc2nc(C)c(Cc3ccc4c(c3)OCO4)s2)c1	-2.3	-0.41	i	32.1	95.6	93.9
Nc1nc(Nc2ccccc2)nc(NCc2ccccc2)c1[N+](=O)[O-]	nt	-0.12	nt	nt	nt	nt
CCSc1nc2ccccc2n1C(=O)/C=C\c1ccc(OC)c(OC)c1	89.7*	-1.98	i	nt	5.6	1.7*
COc1ccc(OC)c(NC(=O)Cn2c(CCC(=O)O)ccc2-c2ccccc2)c1	-2.0	0.22	i	-14.7	79.3	86.7
COc1ccccc1OCCCCCCN1CCOCC1	89.5*	0.31	i	-11.1	nt	nt
Cc1cc(NC(=O)C2CCN(S(=O)(=O)c3cccs3)CC2)no1	0.9	1.92	i	-2.7	94.8	95.2
Oc1ccccc1-c1cc(-c2ccco2)[nH]n1	1.4	-0.51	i	-16.7	61.5	56.8
OCCN1CCN(c2nc(NCc3ccco3)c3ccccc3n2)CC1	25.0	nt	i	-15.0	83.2	83.9
O=C(Nc1nc2ccc(S(=O)(=O)N3CCCCC3)cc2s1)c1ccncc1	1.8	1.75	i	-8.6	92.0	94.0
Cc1cc(Cl)cc(Br)c1OCCCCn1cncn1	93.0*	0.11	i	-272.1	101.7	93.6
O=C(CCc1ccc(S(=O)(=O)NC2CCCCC2)cc1)NCc1cccnc1	14.1	0.74	i	-20.0	nt	nt

Bioassay records from PubChem.
